HEK293 tox = kills HEK 293 cells | HEK 293 viability, ATP luminescence (CellTiter-Glo), 48-72 h | Potency, µM (series often up to 115 µM), for inactives: at the top dose activity change, negative = cytotoxicity, most hits filed as inhibitors | actives 6.6% (n = 94,000); further: nearly all actives have a fitted effect of over 60% in size
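HEK 293 seeded at 250 cells/well receive compound via pintool. After 48 or 72 hr at 37 degree Celsius, 5% CO2 and 95% humidity, CellTiter-Glo is dispensed and luminescence read following 10 min at room temperature.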
FLuc inh = inhibitors of firefly (Photinus pyralis) luciferase | AID 1347043 | purified P. pyralis luciferase, luminescence, biochemical | Potency, µM (top dose mostly 115 µM), most hits filed as inhibitors | actives 2.5% (n = 76,000); further: nearly all actives have a fitted effect of over 65% in size
Target sequence (P08659 whole entry, looked up): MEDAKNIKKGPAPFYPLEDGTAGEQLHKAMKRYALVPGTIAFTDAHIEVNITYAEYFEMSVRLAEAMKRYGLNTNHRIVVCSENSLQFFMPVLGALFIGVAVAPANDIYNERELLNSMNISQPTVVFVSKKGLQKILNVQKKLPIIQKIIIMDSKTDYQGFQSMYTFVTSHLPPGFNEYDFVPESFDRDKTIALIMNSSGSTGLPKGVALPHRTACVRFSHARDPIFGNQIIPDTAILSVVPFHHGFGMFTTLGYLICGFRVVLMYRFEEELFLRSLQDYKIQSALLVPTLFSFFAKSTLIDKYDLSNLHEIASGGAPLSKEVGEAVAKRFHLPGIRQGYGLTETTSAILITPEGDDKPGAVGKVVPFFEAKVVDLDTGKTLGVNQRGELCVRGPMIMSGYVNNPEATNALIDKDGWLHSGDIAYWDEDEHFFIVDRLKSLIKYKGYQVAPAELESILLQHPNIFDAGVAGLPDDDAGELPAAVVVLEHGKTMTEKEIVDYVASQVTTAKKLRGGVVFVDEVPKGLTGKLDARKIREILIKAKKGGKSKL
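Biochemical qHTS: compound (6-point titration) added to 10uM D-luciferin plus 10uM ATP in Tris acetate pH 7.5 buffer with Mg, Tween-20 and BSA, then purified enzyme at 10nM; light output imaged.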
hNpr1 antagonist = blocks ANP-stimulated signaling of human Npr1 receptor | AID 1347048 | P16066 | actives 1.6% (n = 76,000) | Potency, µM (titrated, usually from 46.3 µM), for the others: at the top dose activity change, negative = inhibition, usual class: inhibitors | HEK293 hNpr1 GloSensor cGMP, ANP-stimulated luminescence; calls by dose curve; further: nearly all actives have a fitted effect of over 60% in size
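Compound pre-incubated 30 min at room temperature on GloSensor-loaded HEK293 cells stably carrying hNpr1 and the pGS-40F cGMP biosensor. Stimulation uses hNppA at 0.1 nM final; luminescence is taken at baseline and 20 min post-agonist.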
3T3 cytotox = cytotoxic compounds in NIH 3T3 cells; NIH 3T3 viability, CellTiter-Glo ATP luminescence, 48-72 h; Potency, µM (highest dose often 96.7 µM), without a hit: at the top dose activity change, negative = cytotoxicity, hits mostly inhibitors; actives 4.3% (n = 94,000); further: nearly all actives have a fitted effect of over 55% in size
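First NIH 3T3 cells are plated at 400 cells/well; next compound is pinned in; then plates incubate 48 or 72 hr at 37 °C; finally CellTiter-Glo is added and luminescence read after 10 min.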
GPT2 inhibitor = GPT2 alanine aminotransferase inhibition. Q8TD30. AID 1671188. actives 0.25% (n = 100,000). Recombinant GPT2, coupled pyruvate oxidase/HRP Amplex Red fluorescence. Potency, µM (series often up to 57.7 µM), inactives show at the top dose activity change, negative = inhibition, most hits filed as inhibitors; further: nearly all actives have a fitted effect of over 60% in size
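Fluorescence of coupled pyruvate oxidase/HRP/Amplex Red system (50uM Amplex, 30 min, dark) reports pyruvate formed by GPT2. Enzyme reaction: 10ng/uL GPT2, 2mM L-alanine, 250uM a-KG, 30 min room temperature, pH 7.5; 50uM AOA control.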
Numbers without * were called inactive; i = inactive; u = inconclusive; x = no result shown; [ ] = remark or other dose. Rows were chosen to be rich in hits. Some 10% of all compounds tested hit in one or more screens of this group. Unless noted, the call rests on the fitted dose curve; in most records, active means well fitted curve in the direction sought with a large enough effect; inconclusive means small, poorly fitted or top-dose-only effect, or another doubt; inactive means no such curve, though single readings can be large; an effect the other way counts as inactive or inconclusive. On the % scale 0 is the no-effect control and ±100 the full control effect; potency means the concentration at half of the fitted maximal effect.

SMILES | HEK293 tox | FLuc inh | hNpr1 antagonist | 3T3 cytotox | GPT2 inhibitor
Cc1noc(C)c1-c1cc2cc(CN(C)C)oc2c(Nc2ccncn2)n1 | u | i | -3%[70.6 µM] | 45µM* | -1%[88.5 µM]
COc1ccc(F)cc1-c1ccc(CN2CCC(N[S+](=O)([O-])c3cccc(C(F)(F)F)c3)C2)cc1 (centres undefined) | 20µM* | x | x | 13µM* | x
COc1ccc([C@H]2C[C@@H](O)[C@@H](O)[C@@H]2NCc2ccccc2)cc1 | -23%[172 µM] | i | u | 1%[174 µM] | i
Cn1nc(C2CCN(C(=O)c3ccc(F)cc3)CC2)n(Cc2ccccc2)c1=O | -21% | x | x | u | -11%
COc1cccc(CN2CCc3c(cc(C(=O)Nc4ccc(F)cc4C)n3C)C2)c1 | u | 25µM* | -4% | u | i
Cc1cccc(C(=O)NCCc2ncc(C)n2C2CC2)c1 | u | i | 1% | -6% | u
O=C(NC[C@H]1O[C@H](Cc2cc(-c3ccc(F)cc3)on2)CC[C@@H]1O)c1ccccc1F | -30%[172 µM] | 22µM* | u | -26%[138 µM] | -2%[88.5 µM]
O=C(c1ccccc1)N1CCC(n2cc(-c3nc(-c4ccccc4)no3)nn2)C1 (centres undefined) | u | u | 13µM* | u | i
O=C(NC1CCN(Cc2ccc(-c3ccsc3)cc2)C1)c1ccc(C(F)(F)F)cc1 (centres undefined) | -30% | x | x | -29% | i
Cc1nn(-c2ccc(C(F)(F)F)cc2)c(C)c1[C@@H]1C=C[C@@H](NC(=O)COc2ccccc2)C1 | u | i | -24% | u | -4%
Cc1ccccc1CN1Cc2nc(-c3c(C)noc3C)ccc2OCC1=O | u | i | -1%[70.6 µM] | u | -6%[88.5 µM]
CCCCCC(=O)Nc1nc2c(s1)C[C@@H]1[C@](C)(CO)[C@H](O)CC[C@@]1(C)[C@@H]2CC(=O)NCCOC | -1% | i | 2% | -2% | i
O=C1NC(=NC2CCCC2)C2(CCCN(Cc3ccc(F)cc3)C2)N1c1cc(F)cc(F)c1 (centres undefined) | u | x | x | u | i
Cc1ccc(Nc2ccnc(N3CCC(NC(=O)c4cccc(Cl)c4)CC3)n2)cc1 | u | x | x | 40µM* | i
O=C(c1ccc(F)cc1)N1CCCC(C(=O)N2CCC(c3ccccc3)CC2)C1 (centres undefined) | u | x | x | u | -10%
COc1ccc2[nH]c(=O)c(CCC(=O)N3CCN(CC(C)C)CC3)cc2c1 | -3% | i | -1% | i | i
Cc1ccsc1C(=O)N1CCC2(CC1)NCCc1c2[nH]c2ccccc12 | 45µM* | i | -31% | -27% | i
CC1Oc2ccc(NC(=O)c3ccccc3Cl)cc2CN(Cc2ccccc2F)C1=O (centres undefined) | u | i | -11% | u | u
CCOC(=O)N[C@H]1[C@H](OC(=O)Nc2ccccc2)[C@@H]2O[C@H]1c1ccccc12 | u | x | x | u | -4%[27.3 µM]
COc1ccc(CNC(=O)C2CCCN(c3nccc(Nc4ccccc4F)n3)C2)cc1 (centres undefined) | 28µM* | x | x | 10µM* | i
COc1ccc(Nc2ccc3c(n2)CN(Cc2ccccc2)C(=O)CO3)cn1 | 79µM* | i | -24%[70.6 µM] | u | i
COc1ccccc1-c1cccc(CN2CCC(NC(=O)c3ccc(F)cc3)CC2)c1 | 40µM* | x | x | u | -6%
CCOC(=O)C1CCCN(C(=O)Cc2ccc(N(Cc3cccc(C)c3)C(=O)c3ccco3)cc2)C1 (centres undefined) | u | i | -5% | u | -14%
CN(C)c1cccc(C(=O)N2CCN(c3cc(-c4ccc(Cl)cc4)[nH]n3)CC2)c1 | u | 28µM* | -24% | u | i
Cc1ccc(Nc2ccnc(N3CCCC3C(=O)N3CCCC(C)C3)n2)cc1 (centres undefined) | u | x | x | u | i
SMILES | HEK293 tox | FLuc inh | hNpr1 antagonist | 3T3 cytotox | GPT2 inhibitor
CC1=C[C@@H](CNC(=O)C2CC2)[C@H](C(C)C)C[C@H]1Cc1nnc(-c2cncn2C)o1 | u | i | 5%[70.6 µM] | u | 3%[88.5 µM]
CN(C(=O)c1cccc(Cl)c1)C1CCCc2ccccc21 (centres undefined) | 71µM* | i | -14%[70.6 µM] | u | -26%[88.5 µM]
COc1cccc(-c2ccc(C(=O)N3CCC(NC(=O)c4ccccc4C)CC3)cc2)c1 | u | x | x | 40µM* | -4%
COc1ccc(-n2c(=O)c(C(=O)NCc3ccc4c(c3)OCO4)nc3cccnc32)cc1 | -12% | x | x | -26% | 3%
Cn1nc(-c2ccncc2)cc1NC(=O)C1CC1 | -1%[172 µM] | x | x | -21%[138 µM] | i
Cc1ccc(NC(=O)Cn2c(N3CCC(C)CC3)nc(C)cc2=O)cc1 | u | i | u | u | -20%
COCCNc1nc2c([S+](=O)([O-])c3cccnc3)nnn2c2ccccc12 | -3% | x | x | -16% | -3%
CC(=O)Nc1cc(-c2cn(C)c(=O)n3cc(CN4CC[S+](=O)([O-])CC4)nc23)ccn1 | -17%[172 µM] | i | 1%[70.6 µM] | 100µM* | -2%[88.5 µM]
O=C1NCN(Cc2ccc(Cl)cc2)C12CCN(Cc1ccc(OC(F)(F)F)cc1)CC2 | u | i | -4% | u | u
Cc1nn(-c2ccc(C(C)(C)C)cc2)c(C)c1[C@@H]1C=C[C@@H](NC(=O)NC(C)C)C1 | 45µM* | 14µM* | u | 45µM* | i
O=C(O)Cn1ccc2cc(OCC3CCN(C(=O)CCC(F)(F)F)CC3)cnc21 | -11%[172 µM] | i | -9%[70.6 µM] | 89µM* | u
COc1cc(OCc2ccccc2)ccc1CN1CC[C@@]2(O)CCNC[C@H]2C1 | 22µM* | i | -3% | 20µM* | -3%
Cc1cc(C)cc(NC(=O)N2C[C@@H](F)C[C@H]2C(=O)N2CCc3ccccc3C2)c1 | -26% | x | x | u | 2%
COc1ccc(Cn2c(-c3ccc(Cl)cc3)nc(C)c(CCO)c2=O)cc1F | 45µM* | i | 0% | u | -15%
Cc1ccc(-n2nc(C)c([C@@H]3C=C[C@@H](NS(=O)(=O)c4cccs4)C3)c2C)cc1Cl | 45µM* | u | u | 35µM* | u
O=[S+]([O-])(NC1CCN(Cc2cccc(-c3cccs3)c2)CC1)c1cccc(C(F)(F)F)c1 | u | x | x | 8.9µM* | -16%
O=c1n(-c2ccc(F)cc2F)nc2n1CCN(Cc1ccc(C(F)(F)F)cc1)C2 | 79µM* | i | u | -22% | -15%
COc1ccccc1Nc1ccnc(N2CCCC(C(=O)NCCSC)C2)n1 (centres undefined) | u | x | x | u | i
COc1ccc(-c2cc(N3CCC(NC(=O)COc4cccc(C)c4)CC3)n[nH]2)cc1 | u | i | u | 40µM* | i
Cc1ccc2c(n1)OC(Cn1cccc1)CN(CCC1=CCCCC1)C2=O (centres undefined) | 89µM* | x | x | u | x
O=C1CCN(S(=O)(=O)c2ccccc2)CCCN(C(=O)CCC2CCCC2)CCN1 | i | i | 5% | -13% | i
COc1ccccc1-n1c(=O)c(C(=O)NCC(F)(F)F)nc2cccnc21 | i | x | x | 0% | u

Assay outcomes as filed in PubChem.
